# Results reported in PubChem BioAssay.
# Calls of active or inactive are those of the source.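 The calls were made as follows: active = inhibition at or above 50% relative to wild type and mutant plate controls; inactive = inhibition below 50%.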
# Experiment: loss of swimming-algae plug formation – whole organism, Chlamydomonas reinhardtii, WT vs cilia-less mutant, absorbance, 96-well, primary screen (AID 463189);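 also: 0% = wild type cc124 cells in DMSO and 100% = ciliumless bld1 mutant cells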
# Conditions: Chlamydomonas reinhardtii gravitaxis, OD600 absorbance, 2 days; at 10 µM; active compounds read high
row,Compound,inhibition
1,N#CC1=C(SCc2ccccc2)NC2=C(C(=O)CCC2)C1c1ccc2c(c1)OCO2 (stereo unspecified),-2.38% (inactive)
2,CC(=O)C1=C(O)C(=O)N(c2cccc(C(=O)O)c2)C1c1ccccc1F (stereo unspecified),3.92% (inactive)
3,Cc1[nH]nc2cn[nH]c12,4.67% (inactive)
4,CCCCOc1ccc(CSC(CC(=O)O)C(=O)O)cc1 (stereo unspecified),1.39% (inactive)
5,O=S(=O)(c1ccccc1)N1CCC(N2CCCCCC2)CC1,32.5% (inactive)
6,COc1cccc(C2/C(=C(\O)c3ccc4c(c3)OCCO4)C(=O)C(=O)N2CCN(C)C)c1 (stereo unspecified),-11.2% (inactive)
7,CC1(C)CC(=O)C(C=NCC(O)c2ccccc2)=C(O)C1 (stereo unspecified),14.3% (inactive)
8,Cc1ccccc1C(=O)c1ccc2c(c1)n(C)c(=O)n2C,0.416% (inactive)
9,COC(=O)C(NC(C)=O)(Nc1ccc(Br)cc1)C(=O)OC,-10.2% (inactive)
10,CCOC(=O)CSc1nc(N)c(C#N)c(-c2ccc(OC)cc2)c1C#N,-7.05% (inactive)
11,COc1cccc(/C(O)=C2/C(=O)C(=O)N(CCCN(C)C)C2c2cccc(Cl)c2)c1 (stereo unspecified),1.66% (inactive)
12,O=C(O)CC(NCc1ccco1)C(=O)OCC1CCCO1 (stereo unspecified),17.1% (inactive)
13,CNc1oc(-c2ccc(Cl)cc2)nc1C#N,7.15% (inactive)
14,O=C(O)CCCC(=O)Nc1ccn(-c2ccccc2)n1,11.2% (inactive)
15,CCOC(=O)C1=C(C)N=C2SC(C)C(=O)N2C1c1ccc(OC(C)=O)c(OC)c1 (stereo unspecified),21.6% (inactive)
16,CCOc1cccc(-c2nn3c(-c4ccco4)nnc3s2)c1,17.2% (inactive)
